Peg3 imprint – qHTS Assay for Compounds that Induce Erasure of Genomic Imprints; Potency, µM (top dose mostly 60.7 µM), hits mostly activators; mouse ES Peg3-LacZ reporter, beta-gal luminescence, 40 h; actives 0.02% (n = 110,000)
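Gelatin-coated wells received 300 freshly trypsinized female ES cells with a Peg3LacZ-Neo reporter on the maternal allele, then incubated 40 hours at 37C. BetaGlo was added for 5 minutes at room temperature before a single luminescence read.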
p53ts 32C tox – qHTS Screen for Compounds that Selectively Target Cancer Cells with p53 Mutations: Cytotoxicity of p53ts Cells at the Permissive Temperature; H1299-p53A138V at 32C, ATP luminescence viability, 24 h; Potency, µM (highest dose often 46.1 µM), hits mostly cytotoxic; actives 0.93% (n = 130,000); also: nearly all actives have a fitted effect of over 55% in size
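Cells: H1299 p53ts (A138V), 600/well, pre-incubated 16–30 h at 37C. Cpd up to 46 uM, 24 h, 32C. Readout: ATPlite luminescence, 20 min RT. Normalization: DMSO vs tamoxifen 100 uM. AC50 by Hill equation.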
IkB sig inh – IkB Signaling | ABC-DLBCL IkBa-CBG/CBR dual luciferase ratio, 4 h; response scale: scaled: untreated 0%, proteasome inhibitor 100% | actives 0.04% (n = 110,000) | AID 445, 2006 | Potency, µM (highest dose often 57.1 µM); active = well fitted curve in the direction sought with a large enough effect in the signal ratio, not every such curve was filed as active; inconclusive = small, poorly fitted or top-dose-only effect, or a change in a side signal; the % refers to the signal ratio;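 also: the direction sought is a rising ratio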
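In this assay, an IκBα–CBG68 fusion accumulates when IKK-driven degradation is blocked; native CBR normalizes for cell number. OCI-Ly3 cells were treated 4 h with compound and doxycycline, then green and red light read after Chroma-Glo addition.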
p53ts 39C tox – qHTS Screen for Compounds that Selectively Target Cancer Cells with p53 Mutations: Cytotoxicity of p53ts Cells at the Nonpermissive Temperature. actives 1.5% (n = 130,000). H1299-p53A138V viability at 39C, ATP luminescence, 24 h. Potency, µM (highest dose often 46.1 µM), hits mostly cytotoxic; also: nearly all actives have a fitted effect of over 55% in size
A number is an active result; . = inactive; ? = inconclusive; / = not tested or not shown; [ ] = dose if it differs, or a comment. Most compounds without a hit are left out; they make up all but 1.8% or so of the library. Unless noted, calls follow the shape of the dose curve; as a rule, active = well fitted curve in the direction sought with a large enough effect; inconclusive = small, poorly fitted or top-dose-only effect, or another doubt; inactive = no such curve, though single readings can be large; an effect the other way counts as inactive or inconclusive.

SMILES | Peg3 imprint | p53ts 32C tox | IkB sig inh | p53ts 39C tox
CCN(CC)CCOC(=O)c1ccc(NC(=O)CSc2cc(=O)n(CC)c3ccccc23)cc1 | ? | . | . | 10µM
CCn1c(=N)n(CC(O)COc2ccccc2)c2ccccc21 (configuration not stated) | .[10.9 µM] | . | . | .
Cc1cc(NC(=O)CCC(=O)N(CC(=O)NC2CCCC2)Cc2ccccc2Cl)no1 | . | . | . | .
COc1cccc(/C=C/C(=O)Nc2ccc3nc(N4CCN(C)CC4)cc(C)c3c2)c1OC | .[10.9 µM] | ? | ? | 13µM
Cc1cccc(C(=O)Nc2nc3c(s2)CCCC3)c1 | .[10.9 µM] | 10µM | ? | 13µM
COc1ccc(-n2c(=O)c(C)nc3cnc(N4CCNCC4)nc32)cc1 | / | . | .[11.4 µM] | .
O=C(Cn1c(=O)c2ccccc2n(CC(=O)Nc2ccc(F)cc2)c1=O)NCCc1ccccc1 | .[10.9 µM] | . | ? | .
Cc1c(C(=O)NCC2CCCO2)oc2ccc3c(c12)C(=O)CC(C)(C)O3 (configuration not stated) | / | 13µM | / | ?
CCOc1cc(C(=S)N2CCCC2)ccc1OCC(=O)Nc1c(C)cc(C)cc1C | / | . | / | .
COc1ccc2nc(NC(=O)c3nc(S(=O)(=O)Cc4ccccc4F)ncc3Cl)sc2c1 | .[10.9 µM] | ? | . | 4µM
O=C(Nc1ccccc1F)c1nc(S(=O)(=O)Cc2ccccc2F)ncc1Cl | .[10.9 µM] | ? | ? | 4µM
COc1cccc(C(c2nnnn2CS(=O)(=O)c2ccc(C)cc2)N2CCN(C)CC2)c1OC (configuration not stated) | . | . | . | .
Cc1ccc(C)c(NC(=O)CSc2nnc3[nH]c(=O)cc(-c4ccccc4)n23)c1 | .[10.9 µM] | ? | ? | 1.3µM
O=C(Cn1ncc2c(=O)oc3ccccc3c21)Nc1cc(F)ccc1F | ? | . | . | 6.3µM
COc1ccc(NC(=O)Cn2c(=O)n(CC(=O)NCCc3ccccc3)c(=O)c3ccccc32)cc1 | .[10.9 µM] | . | . | .
CSc1ccc(/C=C/c2nc3ccccc3n2S(=O)(=O)c2ccc(Br)cc2)cc1 | .[10.9 µM] | 3.2µM | ? | 1.1µM
CC(C)c1ccc(C2=CC(c3cccc(Cl)c3)n3c(nc4ccccc43)N2)cc1 (configuration not stated) | .[10.9 µM] | ? | ? | ?
COc1ccc(-c2nc(CNS(=O)(=O)c3ccccc3)cs2)cc1 | .[10.9 µM] | . | . | .
CCS(=O)(=O)c1ncc(N(Cc2ccccc2)Cc2ccco2)c(C(=O)Nc2cccc(Cl)c2C)n1 | .[10.9 µM] | . | ? | .
CCOc1ccc(C(=O)Nc2onc3c2CCCC3)cc1 | .[10.9 µM] | 6.3µM | . | 16µM
CCC(Cc1ccccc1)NC(=O)Cn1ncc2c3ccccc3n(Cc3ccc(F)cc3)c2c1=O (configuration not stated) | .[10.9 µM] | ? | . | 10µM
Cc1cc2nc(-c3cccc(NC(=O)c4ccc(Br)o4)c3C)oc2cc1C | . | ? | ? | ?
CC(C)Oc1ccc(CNC(=O)c2cccc(NC(=O)c3nsc4ccccc34)c2)cc1 | .[10.9 µM] | . | . | .
C=CCOC(=O)c1sc(NC(=O)c2ccco2)nc1C | . | 10µM | . | ?
C/C(=N\NC(=O)c1ccncc1)c1ccc2ccccc2c1O | .[10.9 µM] | ? | .[11.4 µM] | 2µM
SMILES | Peg3 imprint | p53ts 32C tox | IkB sig inh | p53ts 39C tox
O=C(Nc1ccc(Cl)c(Cl)c1)C1CC(=O)N(c2ccc(Br)cc2)C1 (configuration not stated) | / | . | / | .
O=C(CCS(=O)(=O)c1nc(-c2ccc3c(c2)OCO3)cc(C(F)(F)F)n1)Nc1ccccc1F | .[10.9 µM] | ? | ? | ?
COc1ccc(OC)c(NC(=O)Cn2ncc3c2-c2ccccc2OC3)c1 | .[10.9 µM] | . | . | .
NC(=O)c1ccc(-c2ncc(-c3ccccc3)o2)cc1 | . | ? | . | 20µM
Cc1cc(Oc2nc3c(C)cccn3c(=O)c2/C=C(\C#N)S(=O)(=O)c2ccccc2)ccc1Cl | / | / | / | .
CCOc1ccc(/C=C/c2nc3ccccc3n2S(=O)(=O)c2ccc(Br)cc2)cc1 | .[10.9 µM] | 7.9µM | ? | 7.9µM
Cc1cc(C)cc(NC(=O)Cn2c(=O)n(CC(=O)NCCc3ccccc3)c(=O)c3ccccc32)c1 | .[10.9 µM] | ? | ? | 20µM
COc1ccc(Cn2ccnc2SCC(=O)Nc2ccc3c(c2)OCCO3)cc1 | .[10.9 µM] | . | . | .
Nc1ccc2c(C(F)(F)F)cc(=O)oc2c1 | . | . | . | .
Cc1ccccc1NS(=O)(=O)c1ccc2[nH]c3c(c2c1)CCCCC3 | .[10.9 µM] | . | ? | 25µM
COCCNc1nc(-c2ccc(C(=O)N(C)C)cc2)nc2ccccc12 | . | ? | .[11.4 µM] | ?
COc1ccccc1NC(=O)C1=C(C)Nc2nc(SCc3ccccc3F)nn2C1c1cccnc1 (configuration not stated) | .[10.9 µM] | . | . | .
CN(Cc1ccccc1)C(=O)c1cccc(NC(=O)c2nsc3ccccc23)c1 | .[10.9 µM] | ? | . | 10µM
Fc1ccccc1CSc1ncnc2c1oc1ccccc12 | . | 13µM | . | 13µM
Cc1cc(C)cc(NC(=O)Nc2ccc3nc(N4CCN(C)CC4)cc(C)c3c2)c1 | .[10.9 µM] | . | . | 13µM
O=C(Nc1ccc(N2CCCCC2)cc1)c1ccc(F)cc1 | . | 7.9µM | . | ?
COc1cccc(-c2cc(=O)c3ccc(OC)cc3o2)c1 | . | . | / | .
CC(C)(C)c1ccc(S(=O)(=O)/C=C\C#N)cc1 | . | 15.8µM | ? | 20µM
O=C(Nc1ccc2oc(-c3cccc(Cl)c3Cl)nc2c1)c1cccc(Br)c1 | .[10.9 µM] | ? | . | 10µM
Oc1ccc2c(c1)OC(c1ccc(O)c(O)c1)C(O)C2 (configuration not stated) | . | . | / | .
CC(C)c1ccc2oc(-c3cc(NC(=O)c4cccnc4)ccc3Cl)nc2c1 | .[10.9 µM] | 20µM | ? | ?
COc1ccc(C(O)C(CN2CCOCC2)c2ccccc2)cc1F (configuration not stated) | . | . | . | .
CCn1c(=O)cc(OCC(=O)Nc2ccc(Cl)cn2)c2ccccc21 | . | . | . | .
Cc1ccc(NC(=O)N(Cc2cn(C)c3ccccc23)C2CCCCC2)cc1C | .[10.9 µM] | ? | ? | 13µM
Cn1cnc2c(=O)oc3ccc(S(=O)(=O)Nc4ccc(F)cc4)cc3c21 | .[10.9 µM] | . | . | 13µM
SMILES | Peg3 imprint | p53ts 32C tox | IkB sig inh | p53ts 39C tox
COc1ccc(-c2cn3ccccc3n2)cc1OC | . | 3.2µM | . | 5µM
CC(C)c1ccc(OC(=O)c2cc(-c3ccc(Cl)cc3)on2)cc1 | .[10.9 µM] | . | . | .
CC(C)c1ccccc1N=C1SCCN1C1CCS(=O)(=O)C1 (configuration not stated) | . | . | . | .
CC(=O)NCCNc1nc(-c2ccc3c(c2)OCO3)nc2ccccc12 | . | . | .[11.4 µM] | .
c1ccc(-c2nc3nonc3nc2-c2ccccc2)cc1 | . | ? | . | 13µM
COc1cc(C(=O)Oc2c(Sc3ccc(C)cc3)c(C)nn2-c2ccccc2)cc(OC)c1OC | .[10.9 µM] | . | ? | .
Cc1ccc(NS(=O)(=O)c2ccc3[nH]c4c(c3c2)CCCCCC4)cc1Cl | .[10.9 µM] | . | ? | 25µM
CC(C)c1ccc(C(=O)CC2(O)C(=O)N(CCc3ccccc3)c3ccc(Cl)cc32)cc1 (configuration not stated) | .[10.9 µM] | ? | ? | 16µM

Source: PubChem
